Most compounds without a hit are left out; they make up all but 9.3% or so of the library.
Rab9 prom act: activates the Rab9 promoter | Huh7 Rab9 promoter-luciferase reporter, luminescence, 24 h | Potency, µM (highest dose often 9.22 µM), inactives show at the highest dose activation, negative = inhibition, hits mostly activators | actives 2.8% (n = 320,000); note: % of control where 0% means no effect; nearly all actives have a fitted effect of over 60% in size
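Cell-based reporter: Huh7 stable for Rab9 promoter-driven luciferase, plated in reduced-serum medium with 10% FBS at 1500 cells/well, compound-treated 24 h at 37 °C, luminescence read after 10 min reagent.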
ELG1 DNA repair: ELG1-dependent DNA repair inhibition | HEK293T ELG1-luciferase reporter, luminescence, 16 h; DNA damage induced by 5-fluorouridine | Potency, µM (titrated, usually from 46.1 µM), without a hit: top-dose activity change, negative = inhibition, usual class: inhibitors | actives 2.3% (n = 330,000); note: % is set by controls: 0 for no effect and ±100 for the full control effect; nearly all actives have a fitted effect of over 55% in size
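In this reporter screen, reduction of luminescence relative to DMSO vehicle indicated activity. Compounds and 5-fluorouridine were added together to 2,000 cells per well, incubated for 16 hr at 37 °C, then developed with ONE-Glo.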
NPC1 prom act: activates the NPC1 promoter; Huh7 NPC1 promoter luciferase reporter, 24 h; Potency, µM (series often up to 9.22 µM), inactives show at the top dose activation, usual class: activators; actives 2.4% (n = 320,000); AID 485313; note: % of control where 0% means no effect; nearly all actives have a fitted effect of over 60% in size
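Luminescence read-out of NPC1 promoter-driven luciferase in stably transfected Huh7 cells; compounds delivered in DMSO and left 24 h at 37C, 5% CO2, qHTS titration format.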
SMN2 splice up: enhancers of SMN2 splice variant expression; HEK293 SMN2-luciferase splicing reporter, luminescence, 30-36 h; actives 2.8% (n = 210,000); Potency, µM (top dose mostly 46.1 µM), for inactives: top-dose activity change, positive = activation, actives largely listed as activators; AID 1458; note: % of control where 0% means no effect; nearly all actives have a fitted effect of over 55% in size
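HEK293 cells carry an SMN2 minigene-luciferase reporter in which exon 7 inclusion puts luciferase in frame. Cells were seeded at 2000 cells/well, attached for 10-12 hours, then exposed to compounds for 30-36 hours at 37C before ONE-Glo luminescence.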
FLuc modulator: firefly luciferase modulation, counter-screen for miR-21 project; AID 588342; purified FLuc, Km substrates, luminescence inhibition; P08659; Potency, µM (series often up to 57.5 µM), for the others: top-dose activity change, negative = inhibition, hits mostly inhibitors; actives 6.9% (n = 360,000);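 note: plate controls were vehicle for no effect and reference inhibitor for full effect; nearly all actives have a fitted effect of over 55% in size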
Target sequence (P08659 whole entry, looked up): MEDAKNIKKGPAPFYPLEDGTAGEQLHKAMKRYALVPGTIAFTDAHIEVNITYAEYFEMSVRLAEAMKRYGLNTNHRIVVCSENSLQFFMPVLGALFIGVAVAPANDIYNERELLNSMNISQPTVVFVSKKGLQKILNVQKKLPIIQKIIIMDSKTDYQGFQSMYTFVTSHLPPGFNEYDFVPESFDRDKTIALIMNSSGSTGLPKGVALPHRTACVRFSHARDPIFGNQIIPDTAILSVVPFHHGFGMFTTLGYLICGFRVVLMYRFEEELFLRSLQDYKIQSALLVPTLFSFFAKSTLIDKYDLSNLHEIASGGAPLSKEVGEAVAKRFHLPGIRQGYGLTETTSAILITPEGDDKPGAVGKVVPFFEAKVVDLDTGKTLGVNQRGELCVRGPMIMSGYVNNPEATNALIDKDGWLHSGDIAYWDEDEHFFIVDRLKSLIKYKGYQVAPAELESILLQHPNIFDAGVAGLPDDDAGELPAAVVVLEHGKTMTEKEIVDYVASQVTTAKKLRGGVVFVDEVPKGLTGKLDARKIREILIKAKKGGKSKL
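Biochemical qHTS of compounds, final roughly 60 µM downward over six points, against 10 nM purified firefly luciferase using Km concentrations of substrates (10 uM D-luciferin, 10 uM ATP) in Tris acetate pH 7.5 buffer; luminescence output.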
ELG1 genotoxic: genotoxicity induction in ELG1-luciferase HEK293T cells. HEK293T ELG1-luciferase reporter, luminescence, 16 h. Potency, µM (top dose mostly 46 µM), for the others: at the highest dose activity change, positive = activation, actives largely listed as activators. actives 1.3% (n = 330,000). AID 504466; note: % of control where 0% means no effect; nearly all actives have a fitted effect of over 60% in size
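Screening used a luciferase reporter fused to human ELG1 in HEK293T cells. Luminescence was read on a CCD plate imager after 16 hr exposure and 30 min ONE-Glo incubation.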
An asterisk follows results filed as active; [ ] = another dose, or the depositor's remark. Calls come from the whole dose curve; as a rule, active = well fitted curve in the direction sought with a large enough effect; inconclusive = small, poorly fitted or top-dose-only effect, or another doubt; inactive = no such curve, though single readings can be large; an effect the other way counts as inactive or inconclusive. Potency is the fitted concentration of half-maximal effect.

How did COc1ccc(/C=N/Nc2nncc3ccccc23)c(OC)c1 do in these assays?
Rab9 prom act: inconclusive; ELG1 DNA repair: inconclusive; NPC1 prom act: inconclusive; SMN2 splice up: 13µM*; FLuc modulator: 9.5µM*; ELG1 genotoxic: inconclusive

What do the screens show for `O=C(O)CN1C(=O)/C(=C/c2ccsc2)SC1=S`?
Rab9 prom act: 1%; ELG1 DNA repair: -1%; NPC1 prom act: -4%; SMN2 splice up: -12%; FLuc modulator: 19µM*; ELG1 genotoxic: 1%

What do the screens show for `Cc1ccnc(NC(=O)Cc2ccc(-c3ccccc3)cc2)c1`?
Rab9 prom act: -37%; ELG1 DNA repair: inconclusive; NPC1 prom act: -4%; FLuc modulator: 11µM*; ELG1 genotoxic: 2.3µM*

How did O=C1CN(c2nc(-c3cccs3)nc3sc4c(c23)CCCC4)CCN1 do in these assays?
Rab9 prom act: -45%; ELG1 DNA repair: 4%; NPC1 prom act: -37%; SMN2 splice up: inconclusive; FLuc modulator: 6µM*; ELG1 genotoxic: inconclusive

What do the screens show for `O=S(=O)(Nc1nc2ccccc2nc1NCC1CCCO1)c1ccccc1` (centres undefined)?
Rab9 prom act: -4%; ELG1 DNA repair: 3%; NPC1 prom act: -2%; FLuc modulator: 0%; ELG1 genotoxic: 1%

What do the screens show for `CCC(=O)N/N=c1/sc2ccccc2n1C`?
Rab9 prom act: -4%; ELG1 DNA repair: -4%; NPC1 prom act: -1%; SMN2 splice up: 7%; FLuc modulator: 2%; ELG1 genotoxic: -1%

How did Cc1ccc(Sc2cc(C)nc(-c3ccccn3)n2)cc1 do in these assays?
Rab9 prom act: 5%; ELG1 DNA repair: inconclusive; NPC1 prom act: 21%; FLuc modulator: 17µM*; ELG1 genotoxic: 6%

How did Cc1cc(C)cc(C(=O)Nc2nc3ccccc3[nH]2)c1 do in these assays?
Rab9 prom act: inconclusive; ELG1 DNA repair: inconclusive; NPC1 prom act: 2.5µM*; FLuc modulator: 11µM*; ELG1 genotoxic: inconclusive

How did N#Cc1ccc(/C=C/C(=O)c2cccnc2)cc1 do in these assays?
Rab9 prom act: 1%; ELG1 DNA repair: inconclusive; NPC1 prom act: -11%; SMN2 splice up: 2%; FLuc modulator: -13%; ELG1 genotoxic: inconclusive

What do the screens show for `O=C(Nc1ccsn1)c1ccc(Cl)cc1Cl`?
Rab9 prom act: inconclusive; ELG1 DNA repair: inconclusive; NPC1 prom act: 3.2µM*; FLuc modulator: inconclusive; ELG1 genotoxic: inconclusive

What do the screens show for `CC(=O)c1cc(-c2ccccc2)n(CC(=O)NCc2cccs2)c1C`?
Rab9 prom act: 2%; ELG1 DNA repair: -5%; NPC1 prom act: 2%; FLuc modulator: -1%; ELG1 genotoxic: 1%

What do the screens show for `CC(C)N1CCc2c(sc(NC(=O)c3cc(-c4cccs4)nc4ccccc34)c2C(N)=O)C1`?
Rab9 prom act: -7%; ELG1 DNA repair: inconclusive; NPC1 prom act: 0%; SMN2 splice up: -6%; FLuc modulator: -24%; ELG1 genotoxic: -10%

Results for Clc1ccc2oc(-c3ccccc3)nc2c1 ?
Rab9 prom act: 23%; ELG1 DNA repair: inconclusive; NPC1 prom act: -2%; SMN2 splice up: inconclusive; FLuc modulator: 2.4µM*; ELG1 genotoxic: inconclusive

What do the screens show for `CCn1cnc2c1c(=O)n(CC(=O)Nc1ccc(C(N)=O)cc1)c(=O)n2Cc1ccccc1`?
Rab9 prom act: 0%; ELG1 DNA repair: 6.5µM*; NPC1 prom act: 0%; FLuc modulator: -2%; ELG1 genotoxic: 2%

What do the screens show for `CC(=O)NNc1ncnc2c1cnn2-c1ccc(C)c(Cl)c1`?
Rab9 prom act: 16%; ELG1 DNA repair: inconclusive; NPC1 prom act: 2%; SMN2 splice up: 2%; FLuc modulator: 24µM*; ELG1 genotoxic: 16%

What do the screens show for `CCn1c(CNc2ccc(C(=O)O)cc2)nc2ccccc21`?
SMN2 splice up: -2%; FLuc modulator: -4%

Results for CCc1nnc(NC(=O)C2COc3ccccc3O2)s1 (centres undefined) ?
Rab9 prom act: 2.8µM*; ELG1 DNA repair: inconclusive; NPC1 prom act: 3.2µM*; SMN2 splice up: 11µM*; FLuc modulator: 12µM*; ELG1 genotoxic: inconclusive

What do the screens show for `COc1cc(C2C(C(=O)Nc3ccc(Cl)cc3)=C(C)Nc3nc(SC)nn32)cc(OC)c1OC` (centres undefined)?
SMN2 splice up: 3%; FLuc modulator: -4%

What do the screens show for `Cc1ccccc1NC(=O)Cc1nnc(SCC(=O)Nc2ccccc2)n1C`?
Rab9 prom act: -3%; ELG1 DNA repair: 6%; NPC1 prom act: 1%; SMN2 splice up: 9%; FLuc modulator: -4%; ELG1 genotoxic: 1%

What do the screens show for `Clc1cc(Cl)c2nc(N3CCCCC3)sc2c1`?
Rab9 prom act: 4µM*; ELG1 DNA repair: inconclusive; NPC1 prom act: 2.8µM*; SMN2 splice up: inconclusive; FLuc modulator: 8.5µM*; ELG1 genotoxic: inconclusive

Results for COc1ccc(Nc2nc(N3CCOCC3)nc(N3CCOCC3)n2)cc1Cl ?
Rab9 prom act: 0%; ELG1 DNA repair: 5.6µM*; NPC1 prom act: -6%; FLuc modulator: -1%; ELG1 genotoxic: -1%

Results for O=c1oc(CCCO)cc2ccc(C#CC3(O)CCCCC3)cc12 ?
Rab9 prom act: -1%; ELG1 DNA repair: inconclusive; NPC1 prom act: 11%; FLuc modulator: inconclusive; ELG1 genotoxic: 12%

How did Cc1ccc(NC(=O)c2ccccc2C(=O)O)cc1C do in these assays?
SMN2 splice up: -5%[9.22 µM]

How did CCC(C)(C(=O)NC1CCCCC1)N(C(=O)CNC(=O)c1ccccc1)c1c(C)n(C)n(-c2ccccc2)c1=O (centres undefined) do in these assays?
Rab9 prom act: 0%; ELG1 DNA repair: -5%; NPC1 prom act: -2%; SMN2 splice up: -19%; FLuc modulator: -1%; ELG1 genotoxic: 10%

How did COC(=O)CCC(=O)Nc1ccccc1C(=O)Nc1ccccc1 do in these assays?
Rab9 prom act: -2%; ELG1 DNA repair: 0%; NPC1 prom act: 0%; SMN2 splice up: 1%; FLuc modulator: 1%; ELG1 genotoxic: 4%

Results for Cc1ccc(-n2ncc(C(=O)NC3CC3)c2C2CCN(C(=O)OC(C)(C)C)CC2)cc1 ?
Rab9 prom act: -6%; ELG1 DNA repair: 1%; NPC1 prom act: 2%; FLuc modulator: 5%; ELG1 genotoxic: 1%
